# According to PubChem BioAssay AID602449 (Sanford-Burnham Center for Chemical Genomics, 2012):
# Screen size: about 360,000 compounds; about 5,000 (1.4%) were called active.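 The calls were made as follows: active = inhibition of 50% or more, scaled per plate between neutral and stimulator controls; inactive = the rest.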 Many of the other results were omitted from the sample, so actives are more common in it than they were.
# Test: blockers of Ca2+-induced mitochondrial swelling – biochemical, isolated mouse mitochondria, absorbance, primary screen (AID 602449);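 also: 0% = DMSO wells given calcium and 100% = 1 mM EGTA wells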
# Details: 30 min, at 10 µM, active compounds read high
row,SMILES,inhibition
1,Cc1ccc(C(=O)NC2CCN(C(=O)Nc3ccc(F)cc3)CC2)cc1,-0.9% (inactive)
2,CC(C)NS(=O)(=O)c1ccc(NC(=O)c2cccnc2)cc1,-1.5% (inactive)
3,O=C(NNC(=O)c1csc(-c2cccnc2)n1)Nc1ccc(Cl)cc1,56.5% (active)
4,O=c1c2[nH]c3ccc(Cl)cc3c2ncn1Cc1ccccn1,0.2% (inactive)
5,CC(Cc1cccs1)NC(=O)c1cccc(Cl)c1 (configuration not stated),4.2% (inactive)
6,FC(F)(F)Oc1ccc(NC(=S)NCc2ccccc2)cc1,77.1% (active)
7,Cc1cc(OCCCC(=O)Nc2cc(S(=O)(=O)N3CCOCC3)ccc2N2CCOCC2)ccc1Cl,0.2% (inactive)
8,CCOC(=O)c1sc2nc(C)nc(SCC(N)=O)c2c1C,0.2% (inactive)
9,c1ccc2c(c1)C(=NC1CCCCC1)NC2=NC1CCCCC1,67.5% (active)
10,O=C(Nc1ccccc1)c1ccccc1Br,-0.9% (inactive)
11,O=S1(=O)CC(NCc2ccccc2)C(Nc2ccc(Cl)cc2)C1 (configuration not stated),-0.2% (inactive)
12,CC(C)(C)Nc1c(-c2cccs2)nc2ccccn12,0.8% (inactive)
13,S=C(NCc1ccc(Cl)cc1)NC1CCCCC1,67.6% (active)
14,OC(c1ccccc1)(c1ccccc1)C1CCN(CCCOc2ccccc2)CC1,4.5% (inactive)
15,CCN=c1sc(C(=O)Nc2ccccc2)c(C)n1CC,4.6% (inactive)
16,COc1ccc(NC(=O)C(c2ccncc2)n2c(=O)c(-c3cc4ccccc4[nH]3)nc3ccccc32)cc1 (configuration not stated),4.2% (inactive)
17,CCOc1ccc(S(=O)(=O)Nc2nccs2)cc1,0.5% (inactive)
18,COc1cc(OC)cc(C(=O)NC(=S)N2CCN(c3ccc(C(F)(F)F)cc3[N+](=O)[O-])CC2)c1,0.6% (inactive)
19,Cc1nn(C)cc1CNC(=O)Nc1ccc(Cl)cc1,92.2% (active)
20,CC(C)CCOc1ccc(C(=O)C[N+]2(C)CCOCC2)cc1,-1.9% (inactive)
21,COc1ccc(NC(=O)CN(C)S(=O)(=O)c2ccccc2)cc1OC,-0.5% (inactive)
22,CC(=O)Nc1cc(-c2ccccc2N(C)C)cn2c(-c3ccc(F)c(Cl)c3)cnc12,0.4% (inactive)

row,SMILES,inhibition
1,CN(C)CC/C=C1\c2ccccc2CSc2ccccc21,2.3% (inactive)
2,Cc1csc(NC(=S)Nc2cccc(Cl)c2)n1,64.4% (active)
3,CSc1ccc(/C=N/NC(=O)c2cccc(Cl)c2)cc1,3% (inactive)
4,COc1ccc(Cl)cc1NC(=O)COC(=O)C(CC(C)C)N1C(=O)C2CC=CCC2C1=O (configuration not stated),1.6% (inactive)
5,CCCc1cc(=O)[nH]c(SCC(=O)Nc2sc3c(c2C#N)CCCC3)n1,4% (inactive)
6,COc1cccc(NC(=O)c2ccccc2N(Cc2ccccc2)S(C)(=O)=O)c1,0% (inactive)
7,Cc1cccc(NC(=O)NC2(C)CCS(=O)(=O)C2)c1 (configuration not stated),-3.1% (inactive)
8,CC1Sc2ccc(C(=O)NCc3ccccc3Cl)cc2NC1=O (configuration not stated),-1% (inactive)
9,O=C(Nc1ccccc1F)C1C2C=CC3(O2)C1C(=O)N(c1cccnc1)C3C(=O)NC1CCCCC1 (configuration not stated),1.6% (inactive)
10,O=C(Nc1nnc(SCc2ccc(Cl)cc2Cl)s1)C1COc2ccccc2O1 (configuration not stated),70% (active)
11,CCOC(=O)/C(N=Nc1cc(C(=O)O)cc(C(=O)O)c1)=C(\O)CCl,-2.4% (inactive)
12,CCCc1nc(N)nc2c1C(=O)CC(C)(C)C2,-2.5% (inactive)
13,CCOC(=O)CSc1nc(C)c(Oc2ccc(Cl)cc2Cl)c(=O)[nH]1,2.7% (inactive)
14,COC(=O)c1c(C)[nH]c(C(=O)NCCc2ccc(S(N)(=O)=O)cc2)c1C,0.1% (inactive)
15,CCOc1cc(-c2nc3cc(C)ccn3c2NCC2CCCO2)ccc1O (configuration not stated),-0.2% (inactive)
16,COC(=O)C1(C)NC(c2ccccc2OC)C2C(=O)N(c3ccccc3)C(=O)C21 (configuration not stated),1.1% (inactive)
17,Cc1ccc(Nc2c(O)nc[nH]c2=O)cc1C,-0.6% (inactive)
18,Cc1cc(C(=O)NC2CC(C)(C)Cc3c2cnn3-c2ccccc2)n[nH]1 (configuration not stated),-0.7% (inactive)
19,NC(=O)Cn1c(=O)oc2ccccc21,-0.1% (inactive)
20,O=C(Cc1c(F)cccc1Cl)Nc1ncc([N+](=O)[O-])s1,61.9% (active)
21,Cc1cccc(NC(=S)NCc2ccc3[nH]c4c(c3c2)CCCC4)c1,1% (inactive)
22,CCC(=O)N1CCc2cc(S(=O)(=O)CCC(=O)N3CCN(c4ccccc4F)CC3)ccc21,0.5% (inactive)

row,SMILES,inhibition
1,Cc1cc(NC(=O)Nc2ccc(Cl)cc2)n(-c2ccccc2)n1,70.8% (active)
2,CN[C@H](C(=O)NC[C@H]1O[C@@H](n2cnc3c(N)ncnc32)[C@H](O)[C@@H]1O)[C@@H](C)OCc1ccccc1,-0.1% (inactive)
3,O=C(O)C(CCc1ccccn1)c1ccccc1 (configuration not stated),0.6% (inactive)
4,CCCNC(=O)NCc1ccc(N2CCCC2=O)cc1,2.2% (inactive)
5,NC(N)=N/N=C/c1ccc(OCc2ccc(Cl)cc2Cl)cc1,6% (inactive)
6,COc1cccc(CNS(=O)(=O)c2ccc3c(c2)CC(C)N3C(=O)C2CCC2)c1 (configuration not stated),90.4% (active)
7,Cc1onc(-c2ccccc2)c1C(=O)N1CCN(S(=O)(=O)c2ccccc2C(F)(F)F)CC1,0.5% (inactive)
8,COCCNC(=O)Nc1ccc2nc(-c3ccco3)c(-c3ccco3)nc2c1,0.5% (inactive)
9,CC(NC(=O)COC(=O)c1ccc2ccccc2n1)c1ccccc1 (configuration not stated),-0.2% (inactive)
10,COc1ccc(CCNC(=O)CN2C(=O)COc3ccc(S(=O)(=O)N4CCCC4)cc32)cc1OC,0.6% (inactive)
11,O=C(Nc1nnc(SCc2ccccc2Cl)s1)c1cccc([N+](=O)[O-])c1,96.3% (active)
12,CC(C)c1nc2oc3c(N4CCN(C)CC4)ncnc3c2c2c1CCC2,-0.5% (inactive)
13,CC(=O)N1c2ccc(S(=O)(=O)N3CCCC(C(=O)Nc4ccc(C)cc4C)C3)cc2CC1C (configuration not stated),0.4% (inactive)
14,O=C(CCCC(=O)N1CCN(c2cccc(Cl)c2)CC1)c1ccccc1,-0.6% (inactive)
15,O=C(NC1(C(F)(F)F)NC(=O)N(Cc2cccnc2)C1=O)c1ccccc1Cl (configuration not stated),1% (inactive)
16,Cc1nc(SCC(=O)NC2CCCCC2C)c(C#N)c(C)c1C (configuration not stated),0.8% (inactive)
17,O=C(NCCc1ccccc1)C1CC1,-0.4% (inactive)
18,O=C(COc1ccc(F)cc1Br)NCC1COc2ccccc2O1 (configuration not stated),1.6% (inactive)
19,COc1ccccc1C(=O)Nc1ccc(Nc2ccccc2)cc1,0.9% (inactive)
20,COc1cc(OC)cc(C(=O)NCC(=O)OCc2csc(-c3ccccc3)n2)c1,-4.3% (inactive)
21,Cc1cc(Cl)ccc1-c1nc(NCCN(C)C)nc2ccsc12,1.8% (inactive)
22,Cc1noc(C)c1S(=O)(=O)Nc1ccc(C(=O)N2CCN(c3ccc(F)cc3)CC2)cc1,-2% (inactive)

row,SMILES,inhibition
1,Cc1nn(-c2ccccc2)c2c1c(C)c(CCC(=O)NCC1CCCO1)c(=O)n2C (configuration not stated),1.8% (inactive)
2,COC(=O)c1ccc2c(c1)S(=O)(=O)NC(=NCCCN1CCOCC1)S2,0.8% (inactive)
3,COc1cnc(SCc2ccc(Cl)c(Cl)c2)nc1Cl,0.4% (inactive)
4,Nc1ccc(OCC(O)C[n+]2ccc(CCS(=O)(=O)[O-])cc2)cc1 (configuration not stated),-2.1% (inactive)
5,O=C(C1Cc2ccccc2CN1C(=O)c1ccco1)N1CCN(c2ccccc2)CC1 (configuration not stated),0.7% (inactive)
6,COc1ccc(S(=O)(=O)NCCOc2ccccc2)cc1F,0.7% (inactive)
7,O=C(COc1ccc(NC(=O)c2ccccc2[N+](=O)[O-])cc1)c1ccc(F)cc1,-1.1% (inactive)
8,CN1CCC[C@@H]1CCO[C@](C)(c1ccccc1)c1ccc(Cl)cc1,78% (active)
9,COc1ccc(NC(=O)c2sc(=O)n(Cc3ccc(S(=O)(=O)N(C)C)cc3)c2C)cc1,-1.7% (inactive)
10,COc1cccc(CNc2nc3cc(-c4csc5ccccc45)sc3c(=O)n2C)c1,2.5% (inactive)
11,O=C(NCCc1ccccc1)c1ccc2c(c1)N(Cc1ccccc1)CCS2,0.6% (inactive)
12,CCC1=C(OC(=O)N(CC)CC)N2C(=O)OC(=NCCc3c[nH]c4ccccc34)[C@]2(C)[C@H]2C1=CC[C@H]1C(=O)N(CC)C(=O)[C@H]12,0% (inactive)
13,CCCc1cc(=O)n2[nH]c(C)c(-c3ccc(Cl)cc3)c2n1,1.2% (inactive)
14,COc1ccc(S(=O)(=O)NNC(=O)Nc2ccc(C)cc2)c(OC)c1,-0.8% (inactive)
15,COc1ccc2sc(N(CCCN(C)C)C(=O)c3ccc(S(=O)(=O)N(C)C4CCCCC4)cc3)nc2c1,82.5% (active)
16,O=C(O)c1cc(S(=O)(=O)N(Cc2ccccc2)c2cccc(C(F)(F)F)c2)ccc1Cl,0.9% (inactive)
17,CCc1cc2c(NC3CCCC3)ncnc2s1,87.6% (active)
18,COc1ccc(C(=O)NC2CCCc3c2cnn3-c2cccc(C)c2C)c(OC)n1 (configuration not stated),71% (active)
19,O=c1c(-c2ccc3c(c2)OCCO3)c(C(F)(F)F)oc2cc(O)cc(O)c12,89.4% (active)
20,O=C(CSc1ccc(C(F)(F)F)cc1[N+](=O)[O-])NCCOc1ccccc1,18% (inactive)
21,CCCCCOC(=O)NCCOC(=O)Nc1ccc(C(=O)OCC)cc1,62.1% (active)
22,CC1(C)CCSC(/C=C/c2ccccc2)=N1,1.3% (inactive)

row,SMILES,inhibition
1,C[C@H](CO)N1C[C@H](C)[C@@H](CN(C)S(=O)(=O)c2ccc(F)cc2)Oc2ccc(NC(=O)CCC(F)(F)F)cc2C1=O,0.8% (inactive)
2,COc1ccc(OC)c(C(O)c2ncc(-c3cccc(C(F)(F)F)c3)[nH]2)c1 (configuration not stated),1% (inactive)
3,CCCC1=Nc2cc(C(=O)NCCN3CCCC3)ccc2Sc2ccccc21,-1.2% (inactive)
4,O=C(Nc1nnc(COc2ccccc2)s1)Nc1ccccc1F,6.4% (inactive)
5,COc1cc(NC(=O)c2ccccc2NS(=O)(=O)c2ccc(Cl)s2)cc(OC)c1,67% (active)
6,S=C(NCCc1ccccc1)NCc1ccccc1Cl,69.8% (active)
7,Cc1cc(C)cc(NS(=O)(=O)c2ccc(Oc3ncc(C(F)(F)F)cc3Cl)cc2)c1,50.8% (active)
8,CCOCCCNC(=O)C1(O)c2cc(Br)ccc2NC(=O)N1c1ccc(C)c(C)c1 (configuration not stated),0.7% (inactive)
9,Fc1ccc(COc2cccc(-c3n[nH]c(=S)o3)c2)cc1,8.5% (inactive)
10,COc1cc(NC(=O)c2[nH]cnc2C(N)=O)cc(C(=O)Nc2cccc(C(F)(F)F)c2)c1,0% (inactive)
11,Fc1ccccc1CNC(=S)Nc1ccc(Cl)cc1,102% (active)
12,Cc1ccc(NC(=O)CCNC(=O)c2ccc([N+](=O)[O-])cc2)cc1S(=O)(=O)N1CCOCC1,-1.6% (inactive)
13,O=C1c2ccccc2[C@@H]2C[C@@H](O)[C@H](Nc3ccccc3Cl)CCN12,-0.5% (inactive)
14,COc1ccc(CNC(=O)C(=O)N2CCC3(CC2)OCCN3S(=O)(=O)c2ccc(C)cc2)cc1,0.1% (inactive)
15,O=C(COC(=O)C1CC2C=CC1C2)Nc1ccccc1 (configuration not stated),-0.1% (inactive)
16,CCC(C)NC(=O)CN(C1CCCCC1)S(C)(=O)=O (configuration not stated),-1.2% (inactive)
17,CSCC[C@H](NC(=O)N1CCn2c1nc1ccccc12)C(=O)NCc1ccc2c(c1)OCO2,-2.6% (inactive)
18,COc1ccc(NS(=O)(=O)c2cc(NC(=O)COc3ccccc3F)ccc2OC)cc1,0.8% (inactive)
19,COc1ccccc1N1CCN(Cc2ccc(OC)c3ccccc23)CC1,1.3% (inactive)
